# Reference: PMC8384837, “Expanding the binding specificity for RNA recognition by a PUF domain”
# Changes are numbered by the printed parent chain.
# Key:
# Test in all cases: yeast three-hybrid, YBZ-1, SC-Leu-His + 0.5 mM 3-AT, 4 days
# Conditions in all cases: tags: N-Gal4 AD-HA kept; label: inside an RPR1-promoter hybrid RNA with tandem MS2 sites; ssRNA
# [1] = biological target: PUM1 PUF domain R8-RHG (Homo sapiens, UniProt Q14671 828-1176, N1122R;Y1123H;Q1126G)
# How it was run: (§1)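 The interaction score is the log change in how often each variant appears, from input to selection. Frequencies came from PCR-amplified, Illumina-sequenced repeat regions of Pumilio-1 PUF domain libraries grown in strain YBZ-1 (LexA–MS2 coat fusion, HIS3 reporter) alongside matching RNA elements. Input plates were SC-Leu and selection plates were SC-Leu-His + 0.5 mM 3-AT, each for four days, and the log2 calculation used a pseudocount of 1 where a variant was absent.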
# [2] = biological target: T1, PUM1 PUF domain R6-RFC (Homo sapiens, UniProt Q14671 828-1176, N1043R;Y1044F;Q1047C)
# T1 sequence: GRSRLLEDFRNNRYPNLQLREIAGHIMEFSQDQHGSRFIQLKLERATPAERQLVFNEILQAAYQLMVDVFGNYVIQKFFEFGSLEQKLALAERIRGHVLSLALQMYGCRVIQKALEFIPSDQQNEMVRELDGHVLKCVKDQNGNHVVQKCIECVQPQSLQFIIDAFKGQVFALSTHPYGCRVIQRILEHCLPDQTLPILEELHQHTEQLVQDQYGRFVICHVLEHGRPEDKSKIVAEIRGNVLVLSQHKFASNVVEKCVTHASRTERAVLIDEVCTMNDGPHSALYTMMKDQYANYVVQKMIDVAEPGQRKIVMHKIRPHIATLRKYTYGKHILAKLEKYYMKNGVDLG
# How it was run: as §1
# [3] = biological target: PUM1 PUF domain R4-APT (Homo sapiens, UniProt Q14671 828-1176, N971A;H972P;Q975T)
# How it was run: as §1
# [4] = biological target: PUM1 PUF domain R8-QFQ (Homo sapiens, UniProt Q14671 828-1176, N1122Q;Y1123F)
# How it was run: as §1
# [5] = biological target: PUM1 PUF domain R4-DHC (Homo sapiens, UniProt Q14671 828-1176, N971D;Q975C)
# How it was run: as §1
# [6] = biological target: T2, PUM1 PUF domain R6-LYS (Homo sapiens, UniProt Q14671 828-1176, N1043L;Q1047S)
# T2 sequence: T1 sequence with R216L, F217Y, C220S
# How it was run: as §1
# [7] = biological target: PUM1 PUF domain R3-TWW (Homo sapiens, UniProt Q14671 828-1176, C935T;R936W;Q939W)
# How it was run: as §1
# [8] = biological target: PUM1 PUF domain R3-APL (Homo sapiens, UniProt Q14671 828-1176, C935A;R936P;Q939L)
# How it was run: as §1
# [9] = biological target: PUM1 PUF domain R4-SRL (Homo sapiens, UniProt Q14671 828-1176, N971S;H972R;Q975L)
# How it was run: as §1
# [10] = biological target: PUM1 PUF domain R4-YRL (Homo sapiens, UniProt Q14671 828-1176, N971Y;H972R;Q975L)
# How it was run: as §1
# [11] = biological target: PUM1 PUF domain R5-QRK (Homo sapiens, UniProt Q14671 828-1176, C1007Q;Q1011K)
# How it was run: as §1
# [12] = biological target: PUM1 PUF domain R3-RRC (Homo sapiens, UniProt Q14671 828-1176, C935R;Q939C)
# How it was run: as §1
# [13] = biological target: PUM1 PUF domain R5-RHQ (Homo sapiens, UniProt Q14671 828-1176, C1007R;R1008H)
# How it was run: as §1
# [14] = biological target: PUM1 PUF domain R3-ATE (Homo sapiens, UniProt Q14671 828-1176, C935A;R936T;Q939E)
# How it was run: as §1
# [15] = biological target: PUM1 PUF domain R5-RGS (Homo sapiens, UniProt Q14671 828-1176, C1007R;R1008G;Q1011S)
# How it was run: as §1
# [16] = biological target: PUM1 PUF domain R5-KSV (Homo sapiens, UniProt Q14671 828-1176, C1007K;R1008S;Q1011V)
# How it was run: as §1
# [17] = biological target: PUM1 PUF domain R5-KST (Homo sapiens, UniProt Q14671 828-1176, C1007K;R1008S;Q1011T)
# How it was run: as §1
# [18] = biological target: PUM1 PUF domain R5-RPD (Homo sapiens, UniProt Q14671 828-1176, C1007R;R1008P;Q1011D)
# How it was run: as §1
# [19] = biological target: PUM1 PUF domain R5-RNW (Homo sapiens, UniProt Q14671 828-1176, C1007R;R1008N;Q1011W)
# How it was run: as §1
# [20] = biological target: PUM1 PUF domain R4-VNN (Homo sapiens, UniProt Q14671 828-1176, N971V;H972N;Q975N)
# How it was run: as §1
sequence,measurement,setting,value
GGCUAGAACUAGUGGAUCCCCCGGCGCCCGGCGGCUCGAGCCCGGGUAAGCGUAAAUAGUCUGCAUGCCGCCGGGCGCCAUGCCUGCAGGUCGACUCUAGAAAACAUG,binding signal,[1],4.32 log2 enrichment (interaction score)
GGCUAGAACUAGUGGAUCCCCCGGCGCCCGGCGGCUCGAGCCCGGGUAAGUGAAAAUAGUCUGCAUGCCGCCGGGCGCCAUGCCUGCAGGUCGACUCUAGAAAACAUG,binding signal,[2],1.2 log2 enrichment (interaction score)
GGCUAGAACUAGUGGAUCCCCCGGCGCCCGGCGGCUCGAGCCCGGGUAAGUGUAAAUAGUCUGCAUGCCGCCGGGCGCCAUGCCUGCAGGUCGACUCUAGAAAACAUG,binding signal,[3],4.02 log2 enrichment (interaction score)
same,binding signal,[4],2.91 log2 enrichment (interaction score)
same,binding signal,[5],3.99 log2 enrichment (interaction score)
same,binding signal,[6],4.98 log2 enrichment (interaction score)
same,binding signal,[7],3.61 log2 enrichment (interaction score)
same,binding signal,[8],3.04 log2 enrichment (interaction score)
same,binding signal,[9],3.87 log2 enrichment (interaction score)
same,binding signal,[10],3.01 log2 enrichment (interaction score)
same,binding signal,[11],2.97 log2 enrichment (interaction score)
same,binding signal,[1],4.31 log2 enrichment (interaction score)
same,binding signal,[2],4.13 log2 enrichment (interaction score)
GGCUAGAACUAGUGGAUCCCCCGGCGCCCGGCGGCUCGAGCCCGGGUAAGUGUAAUUAGUCUGCAUGCCGCCGGGCGCCAUGCCUGCAGGUCGACUCUAGAAAACAUG,binding signal,[12],3.79 log2 enrichment (interaction score)
same,binding signal,[7],1.77 log2 enrichment (interaction score)
GGCUAGAACUAGUGGAUCCCCCGGCGCCCGGCGGCUCGAGCCCGGGUAAGUGUGAAUAGUCUGCAUGCCGCCGGGCGCCAUGCCUGCAGGUCGACUCUAGAAAACAUG,binding signal,[13],4.24 log2 enrichment (interaction score)
GGCUAGAACUAGUGGAUCCCCCGGCGCCCGGCGGCUCGAGCCCGGGUAAGUGUAAGUAGUCUGCAUGCCGCCGGGCGCCAUGCCUGCAGGUCGACUCUAGAAAACAUG,binding signal,[14],3.33 log2 enrichment (interaction score)
GGCUAGAACUAGUGGAUCCCCCGGCGCCCGGCGGCUCGAGCCCGGGUAAGUGUCAAUAGUCUGCAUGCCGCCGGGCGCCAUGCCUGCAGGUCGACUCUAGAAAACAUG,binding signal,[15],2.45 log2 enrichment (interaction score)
same,binding signal,[16],3.48 log2 enrichment (interaction score)
same,binding signal,[17],4.03 log2 enrichment (interaction score)
same,binding signal,[18],3.41 log2 enrichment (interaction score)
same,binding signal,[19],0.29 log2 enrichment (interaction score)
GGCUAGAACUAGUGGAUCCCCCGGCGCCCGGCGGCUCGAGCCCGGGUAAGUGUUAAUAGUCUGCAUGCCGCCGGGCGCCAUGCCUGCAGGUCGACUCUAGAAAACAUG,binding signal,[15],2.13 log2 enrichment (interaction score)
same,binding signal,[16],2.74 log2 enrichment (interaction score)
same,binding signal,[17],2.74 log2 enrichment (interaction score)
same,binding signal,[18],2.4 log2 enrichment (interaction score)
same,binding signal,[19],2.82 log2 enrichment (interaction score)
GGCUAGAACUAGUGGAUCCCCCGGCGCCCGGCGGCUCGAGCCCGGGUAAGUGUAUAUAGUCUGCAUGCCGCCGGGCGCCAUGCCUGCAGGUCGACUCUAGAAAACAUG,binding signal,[3],2.95 log2 enrichment (interaction score)
same,binding signal,[20],3.82 log2 enrichment (interaction score)
same,binding signal,[5],6.39 log2 enrichment (interaction score)
GGCUAGAACUAGUGGAUCCCCCGGCGCCCGGCGGCUCGAGCCCGGGUAAGUGUACAUAGUCUGCAUGCCGCCGGGCGCCAUGCCUGCAGGUCGACUCUAGAAAACAUG,binding signal,[5],4.45 log2 enrichment (interaction score)
